Source: PubChem BioAssay (NCI)
This is part of a sample that, as a whole, favours compounds with a hit. Of some 83,000 tested, about 20% had one in any assay.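 Cells were grown in 96-well plates and exposed to the test compound at a single concentration for 48 hours; results are reported as percent growth, with values below 10 considered active.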 The source made the active and inactive calls.

Tests used:
Experiment in all cases: NCI-60 one-dose screen, 48 h (100 = growth as untreated, 0 = no growth, -100 = all killed)
Conditions in all cases: 10 µM unless noted
[1] = system: DU-145 prostate
[2] = system: K-562 leukemia
[3] = system: MALME-3M melanoma
[4] = system: MDA-MB-231 breast
[5] = system: RXF 393 renal
[6] = system: SF-268 CNS
[7] = system: SF-295 CNS
[8] = system: SF-539 CNS
[9] = system: UACC-257 melanoma
[10] = system: M14 melanoma
[11] = system: HCT-15 colon
[12] = system: HT29 colon
[13] = system: SNB-75 CNS
[14] = system: SNB-19 CNS
[15] = system: U251 CNS
[16] = system: PC-3 prostate
[17] = system: SK-MEL-5 melanoma
[18] = system: UACC-62 melanoma
[19] = system: LOX IMVI melanoma
[20] = system: SK-MEL-28 melanoma

Measured: growth

COc1ccc(/C(C)=C(\c2ccc(Cl)cc2)c2ccc(OCCN3CCCCCC3)cc2)cc1
active: [12] 8.63%
inactive: [1] 70.1% | [2] 10.4% | [3] 51.9% | [4] 57.4% | [5] 69.5% | [6] 72.3% | [7] 54.6% | [8] 56.8% | [9] 58.3% | [10] 60% | [11] 26.6% | [13] 74.4% | [14] 64.7% | [15] 42.3% | [16] 45.3% | [17] 48.3% | [18] 67.8% | [19] 35.8% | [20] 71.6%

CCn1cc(-c2ccnc3[nH]c(-c4cccc(CN(C)C)c4)cc23)c(-c2ccc(NC(=O)N(C)C)cc2)n1
inactive: [1] 40.2% | [3] 46.9% | [4] 14% | [6] 33.5% | [7] 16.1% | [9] 40.8% | [10] 21.4% | [11] 24.6% | [14] 55% | [15] 38.2% | [16] 30.6% | [17] 37.5% | [18] 39.9% | [20] 45.2%
active: [2] 1.59% | [5] -24.8% | [8] 5.58% | [12] -7.89% | [13] -52.6% | [19] -76.9%

COc1ccc2c(OCc3nnc4ccc(-c5ccccc5)nn34)ccnc2c1
active: [5] -13.9% [2.5 µM] | [19] 2.5% [2.5 µM]
inactive: [1] 109% [2.5 µM] | [2] 93.1% [2.5 µM] | [3] 97.8% [2.5 µM] | [4] 106% [2.5 µM] | [6] 109% [2.5 µM] | [7] 63.4% [2.5 µM] | [8] 95.1% [2.5 µM] | [9] 120% [2.5 µM] | [10] 104% [2.5 µM] | [11] 96.9% [2.5 µM] | [12] 94.1% [2.5 µM] | [13] 93.5% [2.5 µM] | [14] 106% [2.5 µM] | [15] 110% [2.5 µM] | [16] 96.9% [2.5 µM] | [17] 91.9% [2.5 µM] | [18] 108% [2.5 µM] | [20] 111% [2.5 µM]

Cc1ccc(NC(=O)c2ccc(CN3CC[C@H](N(C)C)C3)c(C(F)(F)F)c2)cc1Nc1nccc(-c2cncnc2)n1
inactive: [1] 30.6% | [6] 17.1% | [14] 19.6% | [16] 10.9%
active: [2] -19.6% | [3] -79.2% | [4] -34.5% | [5] -20.2% | [7] -43.9% | [8] -89.6% | [9] -74.7% | [10] -61% | [11] 8.37% | [12] -47.3% | [13] -85.9% | [15] -36% | [17] -96.6% | [18] -63.5% | [19] -72.7% | [20] -77.8%

COc1ccc(Br)cc1NC(=O)Nc1cccc2c1ccn2Cc1ccnc(N)c1
active: [2] 4.41% | [4] -2.75% | [7] -6.47% | [10] -30.2% | [11] 1.92% | [12] -40.6% | [19] -68%
inactive: [1] 58.7% | [3] 42.1% | [5] 16.3% | [6] 47.5% | [8] 27.5% | [9] 32.5% | [13] 26.7% | [14] 37.3% | [15] 13.9% | [16] 17.3% | [17] 23.5% | [18] 29% | [20] 53.3%

COCC(=O)NC/C=C/c1ccc2ncnc(Nc3ccc(Oc4ccc(C)nc4)c(C)c3)c2c1
inactive: [1] 30.7% | [2] 47.9% | [4] 42.7% | [5] 45.4% | [6] 52.3% | [7] 62.4% | [8] 48% | [9] 24.6% | [10] 13.1% | [11] 33.3% | [12] 12.2% | [13] 57.2% | [14] 77.9% | [15] 62.9% | [16] 74.1% | [17] 13.1% | [19] 31.7% | [20] 12.2%
active: [3] 4.79% | [18] 7.95%

CN1CCC(COc2cnc(-c3cccc(Cn4nc(-c5cccc(C#N)c5)ccc4=O)c3)nc2)CC1
active: [2] 3.04% | [9] -27.5% | [12] -38.5% | [20] -13.2%
inactive: [1] 77.8% | [3] 48.4% | [4] 57.3% | [5] 87.7% | [6] 67.2% | [7] 54.5% | [8] 33.5% | [10] 39% | [11] 12.4% | [13] 72.9% | [14] 78.2% | [15] 16.4% | [16] 67.8% | [17] 43.2% | [18] 95.1% | [19] 34.2%

c1cn2cc(-c3ccc4cn[nH]c4c3)nc(Nc3ccc(N4CCOCC4)cc3)c2n1
active: [13] -3.9%
inactive: [1] 53.3% | [2] 65.9% | [3] 74.8% | [4] 55.1% | [5] 12.4% | [6] 34.9% | [7] 66.4% | [8] 46.9% | [9] 62.6% | [10] 55.1% | [11] 66.5% | [12] 32.7% | [14] 50.3% | [15] 41.5% | [16] 43.3% | [17] 71.4% | [18] 53.3% | [19] 56.4% | [20] 63%
